Results from PubChem BioAssay AID1159580 (chemical genetic matrix, 2015).
In all, about 5,500 compounds went through this assay and about 2,000 (36%) were called active. Not shown: some 18% with an inconclusive outcome. Cut-off read from the data, not from the text of the source: active = normalized growth mostly below about 0.91 (no sharp cut-off); inconclusive = no clear call, values can overlap the other calls; inactive = mostly above about 0.92. The list shows a part of the results.

Experiment: chemical genetic growth profiling, strain panel (AID 1159580);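 note: tested at 20 µM; growth read once vehicle control cultures reached saturation at 30 °C; 1 = growth at the plate median or of vehicle wells; lower values mean less growth of the strain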
Settings: growth OD

Measured: normalized growth

NC(Cn1ccc(=O)c(O)c1)C(=O)O (configuration not stated)
inactive: S. cerevisiae deletion strains, locus YJR075W, strain HOC1, active compounds read low 1.01 | S. cerevisiae deletion strains, locus YKL009W, strain mrt4, active compounds read low 1.01 | S. cerevisiae deletion strains, locus YKL068W, active compounds read low 0.993 | S. cerevisiae deletion strains, locus YKL085W, strain MDH1 (second series), active compounds read low 0.993 | S. cerevisiae deletion strains, locus YKL085W, strain MDH1, active compounds read low 0.993 | S. cerevisiae deletion strains, locus YKL160W, strain elf1, active compounds read low 1.04 | S. cerevisiae deletion strains, locus YKL190W, strain CNB1, active compounds read low 1.01 | S. cerevisiae deletion strains, locus YKR001C, strain vps1, active compounds read low 0.991 | S. cerevisiae deletion strains, locus YKR026C, strain gcn3, active compounds read low 1.03 | S. cerevisiae deletion strains, locus YKR091W, strain srl3, active compounds read low 1.01 | S. cerevisiae deletion strains, locus YLL001W, strain dnm1, active compounds read low 0.981 | S. cerevisiae deletion strains, locus YLL026W, active compounds read low 1.01 | S. cerevisiae deletion strains, locus YLL041C, strain sdh2, active compounds read low 1.01 | S. cerevisiae deletion strains, locus YLR027C, strain aat2, active compounds read low 1.01 | S. cerevisiae deletion strains, locus YLR039C, strain RIC1, active compounds read low 1.04 | S. cerevisiae deletion strains, locus YLR058C, strain SHM2, active compounds read low 1.01 | S. cerevisiae deletion strains, locus YLR102C, strain apc9, active compounds read low 0.988 | S. cerevisiae deletion strains, locus YLR113W, strain HOG1, active compounds read low 1.03 | S. cerevisiae deletion strains, locus YLR221C, strain rsa3, active compounds read low 1 | S. cerevisiae deletion strains, locus YLR258W, strain gsy2, active compounds read low 1.03 | S. cerevisiae deletion strains, locus YLR262C, strain YPT6 (second series), active compounds read low 0.977 | S. cerevisiae deletion strains, locus YLR262C, strain YPT6, active compounds read low 1.03 | S. cerevisiae deletion strains, locus YLR268W, strain sec22, active compounds read low 0.962 | S. cerevisiae deletion strains, locus YLR320W, strain mms22, active compounds read low 0.981 | S. cerevisiae deletion strains, locus YLR330W, strain CHS5, active compounds read low 1.01 | S. cerevisiae deletion strains, locus YLR342W, strain FKS1 (second series), active compounds read low 1.06 | S. cerevisiae deletion strains, locus YLR342W, strain FKS1, active compounds read low 1.03 | S. cerevisiae deletion strains, locus YLR357W, strain rsc2, active compounds read low 0.986 | S. cerevisiae deletion strains, locus YLR370C, strain arc18, active compounds read low 1.03 | S. cerevisiae deletion strains, locus YLR371W, strain rom2, active compounds read low 0.995 | S. cerevisiae deletion strains, locus YLR384C, strain iki3, active compounds read low 1.03 | S. cerevisiae deletion strains, locus YLR418C, strain cdc73, active compounds read low 0.994 | S. cerevisiae deletion strains, locus YML016C, strain PPZ1, active compounds read low 1.02 | S. cerevisiae deletion strains, locus YML032C, strain rad52, active compounds read low 0.965 | S. cerevisiae deletion strains, locus YML120C, strain ndi1, active compounds read low 1.01 | S. cerevisiae deletion strains, locus YML124C, strain tub3, active compounds read low 0.995 | S. cerevisiae deletion strains, locus YMR058W, strain fet3, active compounds read low 1.01 | S. cerevisiae deletion strains, locus YMR078C, strain ctf18, active compounds read low 0.982 | S. cerevisiae deletion strains, locus YMR125W, strain sto1, active compounds read low 1.04 | S. cerevisiae deletion strains, locus YMR129W, active compounds read low 1.01 | S. cerevisiae deletion strains, locus YMR205C, strain PFK2, active compounds read low 1.01 | S. cerevisiae deletion strains, locus YMR223W, strain ubp8, active compounds read low 1.01 | S. cerevisiae deletion strains, locus YMR231W, strain pep5, active compounds read low 1.02 | S. cerevisiae deletion strains, locus YMR263W, strain SAP30, active compounds read low 1.01 | S. cerevisiae deletion strains, locus YMR307W, strain GAS1, active compounds read low 1.02 | S. cerevisiae deletion strains, locus YNL067W, strain RPL9B, active compounds read low 1.01 | S. cerevisiae deletion strains, locus YNL071W, strain lat1, active compounds read low 1.02 | S. cerevisiae deletion strains, locus YNL128W, strain TEP1, active compounds read low 1.01 | S. cerevisiae deletion strains, locus YNL153C, strain GIM3, active compounds read low 1.01 | S. cerevisiae deletion strains, locus YNL183C, strain NPR1, active compounds read low 0.974 | S. cerevisiae deletion strains, locus YNL209W, strain ssb2, active compounds read low 1.03 | S. cerevisiae deletion strains, locus YNL233W, strain BNI4, active compounds read low 1.02 | S. cerevisiae deletion strains, locus YNL248C, strain rpa49, active compounds read low 1.04 | S. cerevisiae deletion strains, locus YNL250W, strain rad50, active compounds read low 0.978 | S. cerevisiae deletion strains, locus YNL271C, strain bni1, active compounds read low 0.984 | S. cerevisiae deletion strains, locus YNL298W, strain CLA4, active compounds read low 0.987 | S. cerevisiae deletion strains, locus YNL307C, strain MCK1, active compounds read low 0.997 | S. cerevisiae deletion strains, locus YNL322C, strain KRE1 (second series), active compounds read low 1.02 | S. cerevisiae deletion strains, locus YNL322C, strain KRE1, active compounds read low 1.01 | S. cerevisiae deletion strains, locus YNR049C, strain mso1, active compounds read low 1.02 | S. cerevisiae deletion strains, locus YNR052C, strain pop2, active compounds read low 0.992 | S. cerevisiae deletion strains, locus YOL006C, strain TOP1, active compounds read low 1.01 | S. cerevisiae deletion strains, locus YOL012C, strain htz1 0.622 | S. cerevisiae deletion strains, locus YOL147C, strain pex11, active compounds read low 0.985 | S. cerevisiae deletion strains, locus YOR001W, strain rrp6, active compounds read low 0.969 | S. cerevisiae deletion strains, locus YOR061W, strain CKA2, active compounds read low 1.03 | S. cerevisiae deletion strains, locus YOR069W, strain VPS5, active compounds read low 1.01 | S. cerevisiae deletion strains, locus YOR070C, strain gyp1, active compounds read low 1.03 | S. cerevisiae deletion strains, locus YOR080W, strain dia2, active compounds read low 1.01 | S. cerevisiae deletion strains, locus YOR083W, strain WHI5, active compounds read low 0.982 | S. cerevisiae deletion strains, locus YOR106W, strain vam3, active compounds read low 1.02 | S. cerevisiae deletion strains, locus YOR136W, strain idh2, active compounds read low 0.996 | S. cerevisiae deletion strains, locus YOR144C, strain elg1, active compounds read low 0.985 | S. cerevisiae deletion strains, locus YOR184W, strain ser1, active compounds read low 0.99 | S. cerevisiae deletion strains, locus YOR231W, strain MKK1, active compounds read low 1.02 | S. cerevisiae deletion strains, locus YOR265W, strain rbl2, active compounds read low 1.02 | S. cerevisiae deletion strains, locus YOR270C, strain vph1, active compounds read low 1.07 | S. cerevisiae deletion strains, locus YOR290C, strain snf2, active compounds read low 1.04 | S. cerevisiae deletion strains, locus YOR316C, strain cot1, active compounds read low 0.988 | S. cerevisiae deletion strains, locus YPL051W, strain arl3, active compounds read low 1.03 | S. cerevisiae deletion strains, locus YPL055C, strain LGE1, active compounds read low 1.05 | S. cerevisiae deletion strains, locus YPL078C, strain atp4, active compounds read low 1.05 | S. cerevisiae deletion strains, locus YPL106C, strain sse1, active compounds read low 1.02 | S. cerevisiae deletion strains, locus YPL240C, strain hsp82, active compounds read low 1.01 | S. cerevisiae deletion strains, locus YPL241C, strain CIN2, active compounds read low 1.01 | S. cerevisiae deletion strains, locus YPL256C, strain CLN2, active compounds read low 1.03 | S. cerevisiae deletion strains, locus YPR119W, strain clb2, active compounds read low 0.988 | S. cerevisiae deletion strains, locus YPR141C, strain kar3, active compounds read low 0.993 | S. cerevisiae deletion strains, locus YPR163C, strain tif3, active compounds read low 0.987 | S. cerevisiae deletion strains, locus YPR167C, strain met16, active compounds read low 0.99 | S. cerevisiae deletion strains, strain wtn01, active compounds read low 0.991 | S. cerevisiae strains, strain wild type, active compounds read low 1.03
